The text below walks through data of the supplement of paper PMC10037445.

In test [1] the test system is RAW-Dual. Description: NF-kB SEAP reporter activity, fold change vs agonist alone; higher = enhanced NF-kB activity. The conditions noted are these: library stock concentration (final ~1000-fold dilution): 10 mM. In a few lines: (§1)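 Library stock was pin-tooled at 50 nL into 384-well plates of RAW-Dual macrophages (50,000 cells/well, DMEM), followed 1 h later by a PRR agonist, and the cells were kept at 37 °C, 5% CO2. Supernatant collected after 20 hours was read for IRF by QuantiLuc luminescence and for NF-κB by QuantiBlue absorbance at 620 nm. Reporter activity is fold change over agonist-alone wells, and a well counted as cytotoxic when its IncuCyte confluency was below 70% of agonist controls in both mask sets.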

Test [2] has as its system RAW-Dual. Description: NF-kB SEAP reporter activity, fold change vs agonist alone; cytotoxicity flag (confluency mask): not cytotoxic; higher = enhanced NF-kB activity. In a few lines: as §1
For test [3], the system named is RAW-Dual. Description: NF-kB SEAP reporter activity, fold change vs agonist alone; cytotoxicity flag (confluency mask): cytotoxic (confluency <70% of control); higher = enhanced NF-kB activity. In a few lines:
as §1

Where [4] appears, read: cytotoxicity flag (confluency mask): not cytotoxic, agonist: Imiquimod (TLR7) […].
The mark [5] stands for this setting: cytotoxicity flag (confluency mask): not cytotoxic, agonist: MPLA (TLR4) […].
Where [6] appears, read: agonist: ODN 1826 (TLR9) 0.5 ug/mL.
Setting [7] is: agonist: Pam2CSK4 (TLR2/6) 0.1 ug/mL.
The mark [8] stands for this setting: agonist: Pam3CSK4 (TLR2/1) 0.1 ug/mL.

“And” between values parts separate entries of the source, which are not always exact repeats. Equal values may be shown once. Over roughly 2,900 compounds, “NF-kB SEAP reporter activity, fold change vs agonist alone” has its median near 0.99; the highest 2% begin near 2.6. Many of the other results were omitted from the sample, so the highest values are more common in it than they were.

For the compound `COc1ccccc1C(=O)Nc1cc2c(cc1N1CCNCC1C)n(C)c(=O)n2C` (centres undefined), the “NF-kB SEAP reporter activity” value was 1.01 in test [1] (setting [4]) and 1.37 in test [1] (setting [5]).

In the case of `COc1ccccc1C(=O)Nc1cc2c(cc1N1CCNCC1C)n(C)c(=O)n2C` (centres undefined) (library stock concentration (final ~1000-fold dilution): 10 mM), the “NF-kB SEAP reporter activity” value in test [2] (agonist: LPS (TLR4) 0.1 ug/mL) was found to be 1.48; in test [2] (setting [6]) it was 0.383; in test [2] (setting [7]), 0.997; in test [2] (setting [8]) it was 0.973.

As to `CCOC(=O)C(CCc1ccccc1)NC1CSC(c2cccs2)CN(CC(=O)O)C1=O.Cl` (centres undefined) (library stock concentration (final ~1000-fold dilution): 10 mM), the “NF-kB SEAP reporter activity” value in test [2] (agonist: LPS (TLR4) 0.1 ug/mL) amounted to 0.869; in test [2] (setting [6]) it was 1.04; in test [2] (setting [7]) it was 0.946; in test [2] (setting [8]) it was 1.15.

Consider `CCOC(=O)C(CCc1ccccc1)NC1CSC(c2cccs2)CN(CC(=O)O)C1=O.Cl` (centres undefined), for which the “NF-kB SEAP reporter activity” value in test [1] (setting [4]) and in test [1] (setting [5]) was 1.01 each time.

Consider `COc1ccc(-c2nc3cc(C4=NNC(=O)CC4C)ccc3[nH]2)cc1` (centres undefined) (library stock concentration (final ~1000-fold dilution): 10 mM), for which the “NF-kB SEAP reporter activity” value in test [2] (agonist: LPS (TLR4) 0.1 ug/mL) stood at 1.3; in test [2] (setting [6]) it was 2.47; in test [2] (setting [7]), 1.8; in test [2] (setting [8]), 1.7.

With `NC(=O)c1ccc2[nH]c(-c3ccc(Oc4ccc(Cl)cc4)cc3)nc2c1` (library stock concentration (final ~1000-fold dilution): 10 mM), the “NF-kB SEAP reporter activity” value in test [2] (agonist: LPS (TLR4) 0.1 ug/mL) came out at 1.71; in test [2] (setting [6]) it was 1.59; in test [2] (setting [7]), 2.1; in test [2] (setting [8]) it was 3.55.

Consider `NC(=O)c1ccc(-c2nc(-c3ccc4c(c3)OCCO4)c(-c3ccccn3)[nH]2)cc1`, for which the results for the “NF-kB SEAP reporter activity” value in test [1] (setting [4]) and in test [1] (setting [5]) were 0.743 and 1.45, respectively.

Consider `NC(=O)c1ccc(-c2nc(-c3ccc4c(c3)OCCO4)c(-c3ccccn3)[nH]2)cc1` (library stock concentration (final ~1000-fold dilution): 10 mM), for which the “NF-kB SEAP reporter activity” value in test [2] (agonist: LPS (TLR4) 0.1 ug/mL) turned out to be 1.81; in test [2] (setting [6]) it was 1.29; in test [2] (setting [7]), 1.25; in test [2] (setting [8]), 0.913.

Turning to `COc1ccc(-c2nc3cc(C4=NNC(=O)CC4C)ccc3[nH]2)cc1` (centres undefined), the entries for the “NF-kB SEAP reporter activity” value in test [1] (setting [4]) and in test [1] (setting [5]) were 1.67 and 1.34, respectively.

For `NC(=O)c1ccc2[nH]c(-c3ccc(Oc4ccc(Cl)cc4)cc3)nc2c1`, the figures for the “NF-kB SEAP reporter activity” value in test [1] (setting [4]) and in test [1] (setting [5]) were 1.47 and 2.09, respectively.

With `Cl.Cl.Fc1cc(-c2cccc3ncc(-c4cnn(C5CCNCC5)c4)nc23)cc(F)c1CN1CCOCC1` (library stock concentration (final ~1000-fold dilution): 10 mM), the “NF-kB SEAP reporter activity” value in test [2] (agonist: LPS (TLR4) 0.1 ug/mL) turned out to be 0.349; in test [2] (setting [6]), 0.924; in test [2] (setting [7]), 0.147; in test [2] (setting [8]) it was 0.912.

On to `Cl.Cl.Fc1cc(-c2cccc3ncc(-c4cnn(C5CCNCC5)c4)nc23)cc(F)c1CN1CCOCC1`, for which the “NF-kB SEAP reporter activity” value in test [1] (setting [4]) was determined as 0.92; in test [1] (setting [5]), 0.944.

In the case of `CCOC(=O)C(CCc1ccccc1)NC(C)C(=O)N1C(=O)N(C)CC1C(=O)O.Cl` (centres undefined) (library stock concentration (final ~1000-fold dilution): 10 mM), the “NF-kB SEAP reporter activity” value in test [2] (agonist: LPS (TLR4) 0.1 ug/mL) was determined as 1.2; in test [2] (setting [6]) it was 0.98; in test [2] (setting [7]) it was 0.83; in test [2] (setting [8]), 1.03.

In the case of `CCOC(=O)C(CCc1ccccc1)NC(C)C(=O)N1C(=O)N(C)CC1C(=O)O.Cl` (centres undefined), the figures for the “NF-kB SEAP reporter activity” value in test [1] (setting [4]) and in test [1] (setting [5]) were 0.962 and 0.927, respectively.

`CCC(C)C(=O)OC1CC(C)C=C2C=CC(C)C(CCC3CC(O)CC(=O)O3)C21` (centres undefined): the “NF-kB SEAP reporter activity” value turned out to be 2.54 in test [1] (setting [4]) and 1.94 in test [1] (setting [5]).

In the case of `CCC(C)C(=O)OC1CCC=C2C=CC(C)C(CCC3CC(O)CC(=O)O3)C21` (centres undefined), the “NF-kB SEAP reporter activity” value in test [1] (setting [4]) was 2.3; in test [1] (setting [5]), 1.97.

`CCC(C)C(=O)OC1CCC=C2C=CC(C)C(CCC3CC(O)CC(=O)O3)C21` (centres undefined) (library stock concentration (final ~1000-fold dilution): 10 mM): the “NF-kB SEAP reporter activity” value in test [2] (agonist: LPS (TLR4) 0.1 ug/mL) was 3.69; in test [2] (setting [6]), 2.68; in test [2] (setting [7]), 1.45; in test [2] (setting [8]) it was 2.12.

For `CCC(C)(C)C(=O)OC1CC(C)C=C2C=CC(C)C(CCC3CC(O)CC(=O)O3)C21` (centres undefined) (library stock concentration (final ~1000-fold dilution): 10 mM), the “NF-kB SEAP reporter activity” value in test [3] (agonist: LPS (TLR4) 0.1 ug/mL) came out at 2.35; in test [3] (setting [6]), 2.44; in test [3] (setting [7]), 2.12; in test [3] (setting [8]), 3.35.

Take `CCC(C)(C)C(=O)OC1CC(C)C=C2C=CC(C)C(CCC3CC(O)CC(=O)O3)C21` (centres undefined): the “NF-kB SEAP reporter activity” value in test [1] (cytotoxicity flag (confluency mask): cytotoxic (confluency <70% of control), agonist: Imiquimod (TLR7) […]) was 2.53; in test [1] (cytotoxicity flag (confluency mask): cytotoxic (confluency <70% of control), agonist: MPLA (TLR4) […]) it was 1.95.

For the compound `CCC(C)C(=O)OC1CC(O)C=C2C=CC(C)C(CCC(O)CC(O)CC(=O)O)C21` (centres undefined) (library stock concentration (final ~1000-fold dilution): 10 mM), the “NF-kB SEAP reporter activity” value was 1.01 and 1.04 in test [2] (agonist: LPS (TLR4) 0.1 ug/mL); 1 and 1.02 in test [2] (setting [6]); 1.08 and 1.05 in test [2] (setting [7]); 0.841 and 1.15 in test [2] (setting [8]).

Take `CCC(C)C(=O)OC1CC(C)C=C2C=CC(C)C(CCC3CC(O)CC(=O)O3)C21` (centres undefined) (library stock concentration (final ~1000-fold dilution): 10 mM): the “NF-kB SEAP reporter activity” value in test [2] (agonist: LPS (TLR4) 0.1 ug/mL) came out at 3.33; in test [2] (setting [6]), 2.62; in test [2] (setting [7]), 1.93; in test [2] (setting [8]) it was 3.02.

For the compound `CC(C)(Cc1ccc2ccccc2c1)NCC(O)COc1cccc(Cl)c1C#N` (centres undefined) (library stock concentration (final ~1000-fold dilution): 10 mM), the “NF-kB SEAP reporter activity” value in test [2] (agonist: LPS (TLR4) 0.1 ug/mL) is 0.273; in test [2] (setting [6]), 0.962; in test [2] (setting [7]), 0.164; in test [2] (setting [8]), 1.03.

With `CC(C)(Cc1ccc2ccccc2c1)NCC(O)COc1cccc(Cl)c1C#N` (centres undefined), the “NF-kB SEAP reporter activity” value was determined as 0.896 in test [1] (setting [4]) and 0.972 in test [1] (setting [5]).

Take `CCCCCCCCCC(=O)NC(Cc1c[nH]c2ccccc12)C(=O)NC(CC(N)=O)C(=O)NC(CC(=O)O)C(=O)NC1C(=O)NCC(=O)NC(CCCN)C(=O)NC(CC(=O)O)C(=O)NC(C)C(=O)NC(CC(=O)O)C(=O)NCC(=O)NC(CO)C(=O)NC(C(C)CC(=O)O)C(=O)NC(CC(=O)c2ccccc2N)C(=O)OC1C` (centres undefined) (library stock concentration (final ~1000-fold dilution): 10 mM): the “NF-kB SEAP reporter activity” value in test [2] (agonist: LPS (TLR4) 0.1 ug/mL) was found to be 1.33; in test [2] (setting [6]), 1.01; in test [2] (setting [7]), 1.05; in test [2] (setting [8]), 1.19.
